About 8,800 targets were measured; listed, in parts, are those with a hit and a random draw of the rest. About 0.5% of all pairs of compound and target were hits. A number with no mark means an inactive call.

This passage reports log2 fold change results from the supplement of paper PMC10849652.

UniProt Q9BUL8, sequence (Q9BUL8 whole entry, looked up): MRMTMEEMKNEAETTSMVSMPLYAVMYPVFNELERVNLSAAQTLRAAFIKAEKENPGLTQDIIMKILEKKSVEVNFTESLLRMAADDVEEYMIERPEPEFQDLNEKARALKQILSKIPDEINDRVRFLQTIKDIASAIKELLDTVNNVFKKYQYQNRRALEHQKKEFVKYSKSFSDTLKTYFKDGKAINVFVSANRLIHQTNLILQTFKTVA
UniProt Q9H3S7, sequence (Q9H3S7 whole entry, looked up): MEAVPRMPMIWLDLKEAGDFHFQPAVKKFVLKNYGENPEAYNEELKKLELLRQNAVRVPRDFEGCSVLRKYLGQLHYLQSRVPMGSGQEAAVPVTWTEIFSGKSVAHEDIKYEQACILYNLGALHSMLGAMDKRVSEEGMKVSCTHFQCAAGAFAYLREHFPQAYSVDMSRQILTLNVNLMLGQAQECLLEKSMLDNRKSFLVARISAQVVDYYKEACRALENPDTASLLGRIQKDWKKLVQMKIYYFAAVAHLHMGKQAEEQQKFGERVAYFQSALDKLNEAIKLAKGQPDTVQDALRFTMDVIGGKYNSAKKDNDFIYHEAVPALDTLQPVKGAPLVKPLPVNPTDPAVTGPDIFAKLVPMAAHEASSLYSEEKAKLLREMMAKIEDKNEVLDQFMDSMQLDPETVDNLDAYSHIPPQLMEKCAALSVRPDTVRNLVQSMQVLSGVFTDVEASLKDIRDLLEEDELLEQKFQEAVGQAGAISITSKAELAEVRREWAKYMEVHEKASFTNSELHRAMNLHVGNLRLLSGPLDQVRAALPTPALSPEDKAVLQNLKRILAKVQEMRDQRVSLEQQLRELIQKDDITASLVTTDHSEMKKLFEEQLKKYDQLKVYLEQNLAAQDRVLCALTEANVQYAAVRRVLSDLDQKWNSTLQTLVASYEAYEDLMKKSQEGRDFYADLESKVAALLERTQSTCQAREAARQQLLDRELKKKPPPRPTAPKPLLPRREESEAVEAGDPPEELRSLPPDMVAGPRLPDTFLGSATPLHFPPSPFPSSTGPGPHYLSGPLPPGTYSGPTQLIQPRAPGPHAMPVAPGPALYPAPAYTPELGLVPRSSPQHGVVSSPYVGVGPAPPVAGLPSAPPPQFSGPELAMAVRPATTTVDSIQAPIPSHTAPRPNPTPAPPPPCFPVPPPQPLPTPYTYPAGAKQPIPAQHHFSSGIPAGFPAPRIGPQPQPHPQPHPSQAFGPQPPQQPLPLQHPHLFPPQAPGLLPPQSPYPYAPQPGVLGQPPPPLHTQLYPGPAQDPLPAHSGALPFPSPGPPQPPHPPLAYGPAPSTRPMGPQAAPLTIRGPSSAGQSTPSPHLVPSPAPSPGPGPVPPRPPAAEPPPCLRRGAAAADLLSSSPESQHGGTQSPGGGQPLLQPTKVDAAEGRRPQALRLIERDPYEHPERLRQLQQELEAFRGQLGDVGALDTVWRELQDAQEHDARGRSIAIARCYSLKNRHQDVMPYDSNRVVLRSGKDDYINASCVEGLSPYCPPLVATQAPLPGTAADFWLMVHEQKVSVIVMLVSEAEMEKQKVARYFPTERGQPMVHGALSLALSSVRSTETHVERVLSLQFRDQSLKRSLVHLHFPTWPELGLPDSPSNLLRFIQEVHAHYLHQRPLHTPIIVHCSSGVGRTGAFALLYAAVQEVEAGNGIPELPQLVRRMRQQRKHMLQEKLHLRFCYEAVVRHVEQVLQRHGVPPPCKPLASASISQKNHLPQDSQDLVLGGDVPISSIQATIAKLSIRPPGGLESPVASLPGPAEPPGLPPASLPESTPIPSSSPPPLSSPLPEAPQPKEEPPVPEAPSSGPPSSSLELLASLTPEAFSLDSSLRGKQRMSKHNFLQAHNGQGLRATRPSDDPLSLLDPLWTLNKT
UniProt Q9H2H8, sequence (Q9H2H8 whole entry, looked up): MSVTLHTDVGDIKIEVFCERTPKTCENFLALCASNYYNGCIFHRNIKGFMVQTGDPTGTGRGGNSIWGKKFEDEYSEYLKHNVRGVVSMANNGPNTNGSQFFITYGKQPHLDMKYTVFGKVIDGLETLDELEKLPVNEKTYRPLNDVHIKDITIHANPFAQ
UniProt Q96C36, sequence (Q96C36 whole entry, looked up): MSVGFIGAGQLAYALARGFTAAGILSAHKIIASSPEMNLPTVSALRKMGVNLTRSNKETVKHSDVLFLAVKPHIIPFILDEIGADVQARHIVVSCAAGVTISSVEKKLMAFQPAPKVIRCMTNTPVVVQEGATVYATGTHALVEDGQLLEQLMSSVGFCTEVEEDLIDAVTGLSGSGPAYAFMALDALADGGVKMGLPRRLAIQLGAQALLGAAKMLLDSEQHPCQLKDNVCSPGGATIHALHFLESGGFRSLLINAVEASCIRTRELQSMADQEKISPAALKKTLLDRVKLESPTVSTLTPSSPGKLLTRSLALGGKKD
UniProt Q13442, sequence (Q13442 whole entry, looked up): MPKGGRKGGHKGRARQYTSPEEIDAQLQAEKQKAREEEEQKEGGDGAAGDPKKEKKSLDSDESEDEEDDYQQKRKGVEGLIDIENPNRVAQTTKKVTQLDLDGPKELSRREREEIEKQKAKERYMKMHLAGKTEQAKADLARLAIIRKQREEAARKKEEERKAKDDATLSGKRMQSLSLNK
UniProt O00264, sequence (O00264 whole entry, looked up): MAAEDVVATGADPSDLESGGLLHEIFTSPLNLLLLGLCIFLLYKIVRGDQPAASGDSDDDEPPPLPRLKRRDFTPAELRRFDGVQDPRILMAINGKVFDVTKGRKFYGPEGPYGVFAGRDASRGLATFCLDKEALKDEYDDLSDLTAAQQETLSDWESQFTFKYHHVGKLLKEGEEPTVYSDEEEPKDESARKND
UniProt P06454, sequence (P06454 whole entry, looked up): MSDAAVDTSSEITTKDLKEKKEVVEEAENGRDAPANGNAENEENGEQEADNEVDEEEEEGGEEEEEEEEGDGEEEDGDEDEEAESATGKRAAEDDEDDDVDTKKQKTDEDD
UniProt Q96CD2, sequence (Q96CD2 whole entry, looked up): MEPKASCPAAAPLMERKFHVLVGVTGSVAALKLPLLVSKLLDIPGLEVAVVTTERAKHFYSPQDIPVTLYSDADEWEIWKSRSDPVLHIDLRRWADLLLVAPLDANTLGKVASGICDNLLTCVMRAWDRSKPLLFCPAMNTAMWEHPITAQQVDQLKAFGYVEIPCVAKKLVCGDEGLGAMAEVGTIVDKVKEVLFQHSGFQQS
UniProt Q9BRX2, sequence (Q9BRX2 whole entry, looked up): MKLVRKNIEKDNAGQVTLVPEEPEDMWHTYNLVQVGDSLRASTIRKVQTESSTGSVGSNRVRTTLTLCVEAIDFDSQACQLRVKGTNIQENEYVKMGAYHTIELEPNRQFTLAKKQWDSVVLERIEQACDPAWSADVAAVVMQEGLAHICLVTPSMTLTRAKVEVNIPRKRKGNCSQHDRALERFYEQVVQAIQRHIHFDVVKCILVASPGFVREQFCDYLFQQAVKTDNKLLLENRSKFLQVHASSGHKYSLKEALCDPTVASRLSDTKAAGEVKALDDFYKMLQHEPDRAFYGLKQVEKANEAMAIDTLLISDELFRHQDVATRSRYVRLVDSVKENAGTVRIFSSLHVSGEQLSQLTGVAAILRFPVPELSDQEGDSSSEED
UniProt P45877, sequence (P45877 whole entry, looked up): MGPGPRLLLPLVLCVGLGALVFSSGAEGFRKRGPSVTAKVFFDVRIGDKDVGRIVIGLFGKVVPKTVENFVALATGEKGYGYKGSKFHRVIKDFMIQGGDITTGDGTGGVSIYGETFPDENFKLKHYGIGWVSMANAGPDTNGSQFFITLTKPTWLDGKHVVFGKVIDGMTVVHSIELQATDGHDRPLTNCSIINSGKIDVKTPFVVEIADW
UniProt Q93096, sequence (Q93096 whole entry, looked up): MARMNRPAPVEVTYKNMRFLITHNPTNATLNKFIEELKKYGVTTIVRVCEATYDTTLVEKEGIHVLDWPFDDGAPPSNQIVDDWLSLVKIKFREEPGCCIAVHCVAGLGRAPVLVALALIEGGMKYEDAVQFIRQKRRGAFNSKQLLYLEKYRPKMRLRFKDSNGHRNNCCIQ
UniProt P78356, sequence (P78356 whole entry, looked up): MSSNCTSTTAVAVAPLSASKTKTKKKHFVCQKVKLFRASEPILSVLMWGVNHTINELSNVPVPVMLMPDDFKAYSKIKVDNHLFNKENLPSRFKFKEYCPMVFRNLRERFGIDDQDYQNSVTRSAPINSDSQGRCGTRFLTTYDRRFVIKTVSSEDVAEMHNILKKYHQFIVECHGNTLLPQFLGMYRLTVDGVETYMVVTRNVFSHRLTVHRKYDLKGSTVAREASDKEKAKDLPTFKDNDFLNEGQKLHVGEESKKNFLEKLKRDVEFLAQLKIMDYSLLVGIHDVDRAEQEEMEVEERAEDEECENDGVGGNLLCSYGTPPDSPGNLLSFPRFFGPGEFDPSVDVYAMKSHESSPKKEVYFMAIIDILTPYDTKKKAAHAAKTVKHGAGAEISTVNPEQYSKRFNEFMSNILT

Compound in the first assay: O=C(CCCCCCC(=O)Nc1ccccc1)NO [vorinostat]
The experiment in a line: log2 fold change, soluble protein after heating vs DMSO (PISA); higher = thermal stabilisation; K562 lysate, 10 uM; active = over 0.2 and 3.5 SD of the protein, either way, in both replicates (recomputed). The gist of the method:
(§1)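 Log-two fold change in thermal stability relative to solvent controls is reported from duplicates. For each sample, crude K562 extract from dounce-homogenised pellets in PBS pH 7.4 with 1 mM MgCl2, at 1 mg/mL protein, was treated with 10 μM compound for 30 min. Aliquots heated for 3 min across 48°C-58°C were pooled, brought to 0.5% NP-40 at 4°C and cleared at 21,000xg for 90 min. The supernatant was quantified by TMTpro 16plex LC-MS/MS with channel sums equalised.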
As for PIK3CD (UniProt O00329), the log2 fold change is -0.516 (active).

With PIAS2 (UniProt O75928), the log2 fold change is -0.334 (active).

In the case of PDAP1 (UniProt Q13442), the log2 fold change was 0.118.

As for PTPN23 (UniProt Q9H3S7), the log2 fold change was -0.266 (active).

As for PIP4K2C (UniProt Q8TBX8), the log2 fold change is -0.07.

With PDCD6IP (UniProt Q8WUM4), the log2 fold change is -0.332 (active).

For the target PRIM1 (UniProt P49642), the log2 fold change was -0.284 (active).

Turning to PPCDC (UniProt Q96CD2), the log2 fold change is -0.002.

With PDXDC1 (UniProt Q6P996), the log2 fold change was -0.233 (active).

As for PPIC (UniProt P45877), the log2 fold change was 0.044.

On to PDCD10 (UniProt Q9BUL8), for which the log2 fold change is 0.158.

For the target POLR2M (UniProt P0CAP2), the log2 fold change was 0.

Regarding PYCR2 (UniProt Q96C36), the log2 fold change is 0.1.

In the case of PUM1 isoform 3 (UniProt Q14671), the log2 fold change was -0.192.

With PHKA2 (UniProt P46019), the log2 fold change is -0.29 (active).

Consider PI4KB (UniProt Q9UBF8), for which the log2 fold change was -0.132.

With PEX2 (UniProt P28328), the log2 fold change was -0.25.

PTPN6 isoform 4 (UniProt P29350): the log2 fold change was -0.039.

For PTMA (UniProt P06454), the log2 fold change was 0.093.

Turning to PI4K2A (UniProt Q9BTU6), the log2 fold change is -0.005.

In the case of PTP4A1 (UniProt Q93096), the log2 fold change was -0.292 (active).

Turning to PPFIA2 (UniProt O75334), the log2 fold change was -0.053.

As to PUF60 isoform 2 (UniProt Q9UHX1), the log2 fold change was 0.23.

Regarding PRKCSH (UniProt K7ELL7), the log2 fold change was 0.109.

On to PGRMC1 (UniProt O00264), for which the log2 fold change is 0.113.

PGLS (UniProt O95336): the log2 fold change was 0.079.

As for PIP4P2 (UniProt Q8N4L2), the log2 fold change is 0.029.

As for PPIL3 (UniProt Q9H2H8), the log2 fold change was -0.155.

PLA2G4B isoform 6 (UniProt P0C869): the log2 fold change is 0.002.

For PMS1 (UniProt P54277), the log2 fold change is -0.342 (active).

Turning to POC5 (UniProt Q8NA72), the log2 fold change is -0.36 (active).

For the target PELO (UniProt Q9BRX2), the log2 fold change is -0.495 (active).

In the case of PIK3R2 (UniProt O00459), the log2 fold change is -0.245.

PRKAR2B (UniProt P31323): the log2 fold change was -0.093.

As for PPP2R5C isoform 2 (UniProt Q13362), the log2 fold change was -0.12.

With PIP4K2B (UniProt P78356), the log2 fold change was 0.074.

Take PRKCA (UniProt P17252): the log2 fold change was -0.14.

POLR2M (UniProt Q6EEV4): the log2 fold change was -0.019.

Compound in a further assay: O=C(O)c1ccc2c(c1)nc(Nc1cccc(Cl)c1)c1ccncc12 [silmitasertib]
The assay is described as above. The gist of the method:
as §1
PIK3CD (UniProt O00329): the log2 fold change was 0.223.

On to PIAS2 (UniProt O75928), for which the log2 fold change was -0.091.

For PDAP1 (UniProt Q13442), the log2 fold change was 0.005.

For the target PTPN23 (UniProt Q9H3S7), the log2 fold change is -0.007.

For PIP4K2C (UniProt Q8TBX8), the log2 fold change is 0.425 (active).

As for PDCD6IP (UniProt Q8WUM4), the log2 fold change was -0.005.

As to PRIM1 (UniProt P49642), the log2 fold change is 0.049.

Take PPCDC (UniProt Q96CD2): the log2 fold change was 0.071.

For the target PDXDC1 (UniProt Q6P996), the log2 fold change was 0.038.

Take PPIC (UniProt P45877): the log2 fold change was 0.021.

Consider PDCD10 (UniProt Q9BUL8), for which the log2 fold change was -0.001.

Regarding POLR2M (UniProt P0CAP2), the log2 fold change is -0.029.

With PYCR2 (UniProt Q96C36), the log2 fold change is -0.008.

Consider PUM1 isoform 3 (UniProt Q14671), for which the log2 fold change was 0.

On to PHKA2 (UniProt P46019), for which the log2 fold change was 0.105.

On to PI4KB (UniProt Q9UBF8), for which the log2 fold change was 0.151.

In the case of PEX2 (UniProt P28328), the log2 fold change was 0.042.

Turning to PTPN6 isoform 4 (UniProt P29350), the log2 fold change is 0.078.

As to PTMA (UniProt P06454), the log2 fold change is -0.036.

Take PI4K2A (UniProt Q9BTU6): the log2 fold change is 0.074.

For the target PTP4A1 (UniProt Q93096), the log2 fold change was -0.003.

PPFIA2 (UniProt O75334): the log2 fold change is -0.074.

Turning to PUF60 isoform 2 (UniProt Q9UHX1), the log2 fold change was 0.075.

For PRKCSH (UniProt K7ELL7), the log2 fold change was 0.016.

PGRMC1 (UniProt O00264): the log2 fold change was 0.017.

Consider PGLS (UniProt O95336), for which the log2 fold change is -0.034.

Take PIP4P2 (UniProt Q8N4L2): the log2 fold change is 0.034.

As for PPIL3 (UniProt Q9H2H8), the log2 fold change was -0.022.

For PLA2G4B isoform 6 (UniProt P0C869), the log2 fold change is -0.017.

As for PMS1 (UniProt P54277), the log2 fold change was 0.018.

In the case of POC5 (UniProt Q8NA72), the log2 fold change is -0.021.

As for PELO (UniProt Q9BRX2), the log2 fold change is 0.058.

As for PIK3R2 (UniProt O00459), the log2 fold change is 0.201.

In the case of PRKAR2B (UniProt P31323), the log2 fold change was 0.009.

For PPP2R5C isoform 2 (UniProt Q13362), the log2 fold change was 0.015.

Turning to PIP4K2B (UniProt P78356), the log2 fold change was 0.221.

PRKCA (UniProt P17252): the log2 fold change was 0.044.

With POLR2M (UniProt Q6EEV4), the log2 fold change is -0.069.
